{"source": "paper PMC4336329", "about": "(PLoS ONE, 2015)", "note": "Among all 310,000 compounds or so, about 14,000 (4.5%) showed an effect of 50% or more. Effects have a minus sign here. The sample as a whole holds a higher share of strong results than the screen did.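 Further: peak tail current of the secondary pulse compared with the same well before compound.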"}
{"biological_target": "human ether-à-go-go-related gene (hERG) potassium channel (human, UniProt Q12809)", "sequence (Q12809 whole entry, looked up)": "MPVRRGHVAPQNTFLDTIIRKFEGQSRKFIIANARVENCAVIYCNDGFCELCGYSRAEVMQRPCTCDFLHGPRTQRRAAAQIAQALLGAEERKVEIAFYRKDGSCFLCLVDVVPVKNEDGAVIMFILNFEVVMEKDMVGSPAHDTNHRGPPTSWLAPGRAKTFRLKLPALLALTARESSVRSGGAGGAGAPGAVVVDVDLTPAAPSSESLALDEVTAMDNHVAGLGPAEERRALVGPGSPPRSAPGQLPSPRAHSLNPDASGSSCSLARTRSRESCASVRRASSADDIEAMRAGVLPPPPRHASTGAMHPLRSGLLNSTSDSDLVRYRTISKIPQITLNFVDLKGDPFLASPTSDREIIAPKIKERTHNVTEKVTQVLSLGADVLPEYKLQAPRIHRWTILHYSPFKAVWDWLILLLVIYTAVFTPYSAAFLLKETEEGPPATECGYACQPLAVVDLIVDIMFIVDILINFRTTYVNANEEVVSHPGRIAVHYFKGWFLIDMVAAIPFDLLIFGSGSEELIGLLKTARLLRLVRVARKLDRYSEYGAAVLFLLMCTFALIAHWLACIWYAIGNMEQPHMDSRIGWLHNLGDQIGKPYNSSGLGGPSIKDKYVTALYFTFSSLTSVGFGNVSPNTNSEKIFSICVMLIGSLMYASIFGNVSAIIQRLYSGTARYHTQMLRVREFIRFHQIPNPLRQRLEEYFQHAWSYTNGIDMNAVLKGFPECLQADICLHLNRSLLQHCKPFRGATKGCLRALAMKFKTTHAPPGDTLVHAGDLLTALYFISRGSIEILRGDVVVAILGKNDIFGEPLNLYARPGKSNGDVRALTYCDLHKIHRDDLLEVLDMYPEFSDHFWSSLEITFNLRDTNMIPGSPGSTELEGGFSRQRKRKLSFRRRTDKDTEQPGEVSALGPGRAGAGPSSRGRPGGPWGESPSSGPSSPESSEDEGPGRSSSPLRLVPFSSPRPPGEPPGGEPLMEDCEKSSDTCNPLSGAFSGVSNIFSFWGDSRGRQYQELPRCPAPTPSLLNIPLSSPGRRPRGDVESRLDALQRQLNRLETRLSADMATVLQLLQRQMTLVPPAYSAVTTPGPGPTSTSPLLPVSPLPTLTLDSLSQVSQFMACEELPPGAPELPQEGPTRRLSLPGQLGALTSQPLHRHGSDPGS", "assay": "primary screen, population patch clamp on CHO cells stably expressing hERG; higher = less effect of the substance", "units": {"hERG current change (%, negative = inhibition) at 10uM": "%"}}
{"smiles": "CCOc1ccc(NC(=O)CN(C)C(=O)Cc2c(C)nc3ccccc3c2C)cc1OCC", "hERG current change (%, negative = inhibition) at 10uM": -47}
{"smiles": "O=c1[nH]c(=S)n(CCC2=CCCCC2)c(O)c1/C=N/N1CCOCC1", "hERG current change (%, negative = inhibition) at 10uM": -41.8}
{"smiles": "COc1ccc(C(CCNCc2ccc(N(C)C)cc2)c2ccccc2)cc1", "note": "(centres unmarked)", "hERG current change (%, negative = inhibition) at 10uM": -72.2}
{"smiles": "COc1ccc(NC(=O)Cn2nnc(-c3ccccc3NC(=O)c3ccco3)n2)cc1", "hERG current change (%, negative = inhibition) at 10uM": -12.8}
{"smiles": "COc1ccccc1CN1CC(C(=O)N(C)CCOc2ccccc2)CCC1=O", "note": "(centres unmarked)", "hERG current change (%, negative = inhibition) at 10uM": -9.29}
{"smiles": "N#Cc1ccc2c(c1)nnn2-c1ccccc1", "hERG current change (%, negative = inhibition) at 10uM": 1.85}
{"smiles": "Cc1ccc(OCCC(=O)Nc2ccc(C)c(F)c2)cc1", "hERG current change (%, negative = inhibition) at 10uM": -50.6}
{"smiles": "CC1(C)CC2CC(C)(CN2CC(O)COc2ccccc2)C1.O=C(O)C(=O)O", "note": "(centres unmarked)", "hERG current change (%, negative = inhibition) at 10uM": -41.5}
{"smiles": "Cc1ccc(Nc2nc(=O)c3cccnc3s2)c(Br)c1", "hERG current change (%, negative = inhibition) at 10uM": 3.27}
{"smiles": "COc1ccc(NC(=O)N2CCCC2C(=O)NCC2CCCCC2)cc1", "note": "(centres unmarked)", "hERG current change (%, negative = inhibition) at 10uM": 0.904}
{"smiles": "O=[N+]([O-])c1cccc(CN2CCC(Cc3ccccc3)CC2)c1", "hERG current change (%, negative = inhibition) at 10uM": -31.4}
{"smiles": "COc1ccc(F)cc1C(=O)C1CCCN(C(=O)c2ocnc2C)C1", "note": "(centres unmarked)", "hERG current change (%, negative = inhibition) at 10uM": -10.1}
{"smiles": "Cc1ccccc1C(=O)NC1CCN(CC(=O)NCc2ccc(F)cc2)CC1", "hERG current change (%, negative = inhibition) at 10uM": -44.2}
{"smiles": "CCc1ccc(C(=O)OCC(=O)c2c(N)n(CC(C)C)c(=O)n(C)c2=O)cc1", "hERG current change (%, negative = inhibition) at 10uM": -0.249}
{"smiles": "COC(=O)C1=C(C)N(c2ccc(Br)cc2)C(=O)/C1=C\\c1ccco1", "hERG current change (%, negative = inhibition) at 10uM": 2.22}
{"smiles": "CN(C(=O)c1cccnc1)c1nnc(-c2cccnc2)s1", "hERG current change (%, negative = inhibition) at 10uM": 14.4}
{"smiles": "CC(=O)c1ccc(NC(=O)Nc2ccc(Br)cc2C)cc1", "hERG current change (%, negative = inhibition) at 10uM": 22.3}
{"smiles": "O=C(CCC(=O)N1CCOc2ccc(Cl)cc21)NCCN1CCOCC1", "hERG current change (%, negative = inhibition) at 10uM": 3.97}
{"smiles": "COc1ccc(/C(C)=N/NC(=O)c2cc(-c3cccnc3)nc3ccccc23)cc1", "hERG current change (%, negative = inhibition) at 10uM": 10.6}
{"smiles": "CCN1CC(CN(C)Cc2nc(-c3ccc(Cl)cc3)no2)CC1=O", "note": "(centres unmarked)", "hERG current change (%, negative = inhibition) at 10uM": -59.1}
{"smiles": "O=C(COC(=O)c1cccnc1Nc1ccccc1F)NCCN1C(=O)CSC1=O", "hERG current change (%, negative = inhibition) at 10uM": -27.7}
{"smiles": "O=C(O)C(=O)O.c1ccc(-c2ccccc2OCCCN2CCOCC2)cc1", "hERG current change (%, negative = inhibition) at 10uM": -37.1}
{"smiles": "Cc1cc(C)cc(NC(=O)CSc2nc3[nH]ncc3c(=O)[nH]2)c1", "hERG current change (%, negative = inhibition) at 10uM": 11.8}
{"smiles": "[Cl-].c1ccc(Cc2cc[n+](Cc3ccccc3)cc2)cc1", "hERG current change (%, negative = inhibition) at 10uM": 4.13}
{"smiles": "Cc1cc(NC(=O)c2nn3cccnc3c2Cl)no1", "hERG current change (%, negative = inhibition) at 10uM": 6.12}
{"smiles": "CN(C)c1ccc(C=Nc2cnn(C)c2C(N)=O)cc1", "hERG current change (%, negative = inhibition) at 10uM": 0.759}
{"smiles": "CCOC(=O)N1CCC(NCCNC(=O)c2ccc(Cl)cc2)CC1", "hERG current change (%, negative = inhibition) at 10uM": -57.8}
{"smiles": "CCCc1nc2ccc(NC(=O)c3cccs3)cc2c(=O)n1Cc1ccccc1Cl", "hERG current change (%, negative = inhibition) at 10uM": 1.8}
{"smiles": "CN(C)S(=O)(=O)c1cc(NC(=O)Cn2ccsc2=N)ccc1Cl.Cl", "hERG current change (%, negative = inhibition) at 10uM": -56.3}
{"smiles": "Cc1ccc(-c2nn3c(C)nnc3s2)cc1NC(=O)c1ccco1", "hERG current change (%, negative = inhibition) at 10uM": -11.7}
{"smiles": "CC(=O)N1CCN(c2ccc([N+](=O)[O-])cc2)CC1", "hERG current change (%, negative = inhibition) at 10uM": -55.9}
{"smiles": "COc1ccc2[nH]c3c(NCc4ccco4)ncnc3c2c1", "hERG current change (%, negative = inhibition) at 10uM": -18.1}
{"smiles": "CCN(CC)S(=O)(=O)c1cccc(-c2nnc(SCC(=O)c3cc(C)n(C)c3C)o2)c1", "hERG current change (%, negative = inhibition) at 10uM": -25.5}
{"smiles": "CC(C)CCn1c(=O)c2ccccc2n2c(CN3CCCC3)nnc12", "hERG current change (%, negative = inhibition) at 10uM": -2.3}
{"smiles": "O=C1CCC(c2ccc3c(c2)CCC3)=NN1", "hERG current change (%, negative = inhibition) at 10uM": 17.3}
{"smiles": "CCOc1ccc(NC(=O)CN2CCN(CC(=O)Nc3ccc(C(=O)OC)cc3)CC2)cc1", "hERG current change (%, negative = inhibition) at 10uM": -66.2}
{"smiles": "CN1C2CCC1CC(OC(=O)c1cc(Cl)cc(Cl)c1)C2.Cl", "note": "(centres unmarked)", "hERG current change (%, negative = inhibition) at 10uM": -57.4}
{"smiles": "O=C1c2cccc3cccc(c23)C(=O)N1CCN1CCN(C(=S)Nc2ccc(Cl)cc2)CC1", "hERG current change (%, negative = inhibition) at 10uM": 16.4}
{"smiles": "COc1ccc(-n2cc(CNCCN3CCOC3=O)c(-c3ccccc3Cl)n2)cc1", "hERG current change (%, negative = inhibition) at 10uM": -18.5}
{"smiles": "CC(=O)CC(=O)NC(=NC1CCCCC1)Nc1nc(C)cc(C)n1", "hERG current change (%, negative = inhibition) at 10uM": 7.01}
{"smiles": "Cc1ccccc1NC(=O)Nc1ccc2c(c1)CCC2", "hERG current change (%, negative = inhibition) at 10uM": 24.4}
{"smiles": "CCCCn1c(CCNC(=O)CC)nc2ccccc21", "hERG current change (%, negative = inhibition) at 10uM": -11.2}
{"smiles": "Cc1ccc(NC(=O)CSc2nnc(/N=C/N(C)C)s2)cc1", "hERG current change (%, negative = inhibition) at 10uM": -7.65}
{"smiles": "CCC(C)NC(=O)CCc1c(C)nc2c(c(C)nn2-c2ccccc2)c1C", "note": "(centres unmarked)", "hERG current change (%, negative = inhibition) at 10uM": -1.82}
{"smiles": "Cc1ccc(C(=O)N/C(=C\\c2ccc(-c3ccc(Br)cc3)o2)C(=O)NCCCN(C)C)cc1", "hERG current change (%, negative = inhibition) at 10uM": -80.3}
{"smiles": "Cc1cccc(N2CCN(C(=O)Cc3cn(C)c4ccccc34)CC2)c1C", "hERG current change (%, negative = inhibition) at 10uM": -7.32}
{"smiles": "COc1ccc(C(=O)N/C(=C/c2cccs2)C(=O)NC(C)(C)C)cc1OC", "hERG current change (%, negative = inhibition) at 10uM": 5.42}
{"smiles": "CCN(C(=O)COC(=O)c1c(C)nsc1NC)c1ccccc1", "hERG current change (%, negative = inhibition) at 10uM": -11.9}
{"smiles": "COc1cc(C(C)=O)ccc1OCC(=O)Nc1ccc(C)c(S(=O)(=O)N2CCCCCC2)c1", "hERG current change (%, negative = inhibition) at 10uM": -26.3}
{"smiles": "Cn1c(CNC(=O)c2ccccc2F)nnc1SCC(=O)N1CCN(c2ccccc2)CC1", "hERG current change (%, negative = inhibition) at 10uM": -8.2}
{"smiles": "COc1cccc(NC(=O)CN(C)C(=O)c2cc(S(=O)(=O)N3CCCCC3)ccc2Cl)c1", "hERG current change (%, negative = inhibition) at 10uM": -34.7}
{"smiles": "O=C(NCc1ccccc1)C(c1ccc(F)cc1)N(Cc1ccco1)C(=O)c1ccccn1", "note": "(centres unmarked)", "hERG current change (%, negative = inhibition) at 10uM": -24.4}
{"smiles": "CCOC(=O)c1c(NC(=S)Nc2ccc(OC)cc2)sc2c1CCCCC2", "hERG current change (%, negative = inhibition) at 10uM": 12.5}
{"smiles": "O=C(NC1CCCCC1)c1ccc(CNc2ccccc2)o1", "hERG current change (%, negative = inhibition) at 10uM": -9.19}
{"smiles": "CCN(CC)Cc1cc(C(C)=O)ccc1OCC(C)C", "hERG current change (%, negative = inhibition) at 10uM": -31.5}
{"smiles": "CCC(CO)NS(=O)(=O)c1cc(-c2nn(C)c(=O)c3ccccc23)ccc1C", "note": "(centres unmarked)", "hERG current change (%, negative = inhibition) at 10uM": -3.69}
